The source made the active and inactive calls.
Molecular target: Albumin (Bos taurus) (UniProt P02769)
Assay: compounds binding labelled BSA control protein – biochemical, small-molecule microarray, Alexa647 label, 635/667 nm fluorescence, artefact control for SMM control protein annotation, profiling panel (AID 1118);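 also: score merges 667 nm emission intensity and signal-to-noise per printed compound spot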
Conditions: BSA-A647 binding, fluorescence 635 nm, higher = more signal

Sequence of Albumin (Bos taurus) (P02769 whole entry, looked up): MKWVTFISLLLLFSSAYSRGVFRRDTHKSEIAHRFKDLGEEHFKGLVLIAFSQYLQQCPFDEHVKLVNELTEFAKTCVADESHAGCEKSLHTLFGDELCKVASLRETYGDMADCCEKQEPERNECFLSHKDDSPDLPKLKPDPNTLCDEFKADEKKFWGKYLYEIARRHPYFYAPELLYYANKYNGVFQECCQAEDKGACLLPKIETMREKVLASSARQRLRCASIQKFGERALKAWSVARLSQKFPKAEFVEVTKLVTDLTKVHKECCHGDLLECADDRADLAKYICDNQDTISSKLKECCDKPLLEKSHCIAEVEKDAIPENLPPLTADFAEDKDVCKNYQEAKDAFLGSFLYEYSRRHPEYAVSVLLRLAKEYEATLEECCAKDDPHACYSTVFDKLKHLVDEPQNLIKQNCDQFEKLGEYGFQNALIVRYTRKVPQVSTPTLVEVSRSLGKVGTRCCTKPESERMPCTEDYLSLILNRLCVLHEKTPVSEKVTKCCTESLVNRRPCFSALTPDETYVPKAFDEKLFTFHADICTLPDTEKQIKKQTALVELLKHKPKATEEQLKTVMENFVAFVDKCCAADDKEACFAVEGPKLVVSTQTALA

SMILES	composite z-score
COc1ccc(C(O)C2C=CC3C(=O)N(c4ccccc4)C(=O)C3N2Nc2ccc([N+](=O)[O-])cc2)cc1OCc1ccccc1 (stereo unspecified)	0.927
CC(=O)NCCCC[C@@H]1NC(=O)[C@@H]2C[C@H](C(=O)NCCCCN(C)C)[C@H](c3ccc(O)cc3)N2C1=O	-0.503
CC(C)C(=C=CC[C@H](O)c1cccc(OCCO)c1)C[C@H](O)COCc1ccccc1	-0.0081
CC(C)C(=C=CC[C@@H](O)c1ccccc1OCCO)C[C@@H](O)c1ccccn1	0.0682
O=C1O[C@@H](c2ccccc2)[C@@H](c2ccccc2)N2[C@@H](c3ccccc3OCCO)[C@]3(C(=O)Nc4ccc(C#CC5(O)CCCCCC5)cc43)[C@@H](C(=O)Nc3nc4ccccc4s3)[C@H]12	0.663
C=CCN1C(=O)[C@]2(O[C@H](CCO)[C@@H]([Si](C)(C)c3ccc(OC)cc3)[C@@H]2C)c2cc(NC(=O)[C@H](C)O)ccc21	0.851

Test system: not listed separately
Assay: probe aXIP binding to arrayed compounds – biochemical, NeuroSMM set, 635/667 nm fluorescence, primary screen (AID 1119);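 also: probe is the protein aXip251-270 applied at 1 µg/mL to compound-printed slides; binding of probe to printed compounds measured as 667 nm fluorescence plus signal to noise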
Conditions: small-molecule microarray, higher = more signal, called active from +8 up or from −8 down

SMILES	composite Z-score
CCCN1C(=O)[C@@]2(CCC(=O)OC(C)(C)C)N=C(c3ccc(OCCCO)cc3)O[C@H]2c2ccccc21	0.548 (inactive)
O=C(O)[C@H]1C[C@H]2C(=O)NCC(=O)N2[C@H]1c1ccc(O)cc1	0.289 (inactive)
CC(C)c1ccc(NN2C(C(O)c3ccc(N(C)C)cc3)C=CC3C(=O)N(c4ccccc4)C(=O)C32)cc1 (stereo unspecified)	-0.343 (inactive)
CCC[C@@H]1C=C(C(=O)O)[C@H](c2ccc(C)cc2)N1S(=O)(=O)c1ccc(C)cc1	0.102 (inactive)
CC(C)c1ccc(NN2C(C(O)c3c(F)cccc3Cl)C=CC3C(=O)N(c4ccccc4)C(=O)C32)cc1 (stereo unspecified)	-0.193 (inactive)
CC(C)=CCCC(C)=CC(O)C1C=CC2C(=O)N(c3ccccc3)C(=O)C2N1Nc1ccccc1 (stereo unspecified)	-0.0662 (inactive)
COCC1=C2[C@@H](CCc3ccccc3)OB(O)C[C@@H]2[C@@H]2C(=O)N(Cc3ccccc3)C(=O)[C@@H]2C1	-0.524 (inactive)
COC(=O)[C@@]1(Cc2ccc(OC)cc2)[C@H]2c3cc(C(=O)N4CCCC4)n(CCc4c[nH]c5cc(F)ccc45)c3C[C@H]2CN1C(=O)c1ccccc1	-0.0378 (inactive)
CC(C)N1CC=CC23O[C@@H]4C=CCOC(=O)[C@@H]4[C@H]2C(=O)N(CCO)[C@@H]3C1=O (stereo partly specified)	0.604 (inactive)
COC(=O)C(CC#Cc1ccc2c(c1)[C@]1(C(=O)N2)[C@H](c2ccc(OCCO)cc2)N2[C@H](c3ccccc3)[C@H](c3ccccc3)OC(=O)[C@H]2[C@@H]1C(=O)NC[C@H](O)c1ccccc1)C(=O)OC	0.0996 (inactive)
CC(C)NC(=O)[C@@]1(Cc2ccccc2I)c2ccccc2C(=O)N(Cc2ccccc2)[C@H]1c1ccc(CO)cc1	1.17 (inactive)
CCOC(=O)C[C@H]1[C@H](OC(=O)Cc2ccc3c(c2)OCO3)[C@@H](NC(=O)c2ccc(-c3ccccc3)cc2)c2cc(OCCCO)ccc2N1C(=O)c1ccccc1	0.133 (inactive)
CC(c1ccccc1)C(O)C1C=CC2C(=O)NC(=O)C2N1Nc1ccccn1 (stereo unspecified)	0.239 (inactive)
COc1ccc(C#Cc2ccc3c(c2)[C@]2(C(=O)N3)[C@H](c3ccc(O)cc3)N3[C@H](c4ccccc4)[C@H](c4ccccc4)OC(=O)[C@H]3[C@@H]2C(=O)NC[C@H](O)c2ccccc2)cc1	-0.118 (inactive)
O=C1O[C@H](c2ccccc2)[C@H](c2ccccc2)N2[C@H]1[C@@H](C(=O)O)[C@]1(C(=O)Nc3ccc(C#CC4(O)CCCCCC4)cc31)[C@H]2c1ccc(OCCO)cc1	-0.0503 (inactive)
NCCCCCCNC(=O)[C@H]1C[C@H]2C(=O)NCC(=O)N2[C@H]1c1cccc(OCCO)c1	0.727 (inactive)
C=CCOC(=O)[C@H]1[C@@H]2C(=O)O[C@@H](c3ccccc3)[C@@H](c3ccccc3)N2[C@@H](c2ccc(OCCOC(=O)[C@@H]3C[C@@H]4C(=O)NCC(=O)N4[C@@H]3c3ccc(O)cc3)cc2)[C@]12C(=O)Nc1ccccc12	1.07 (inactive)
[N-]=[N+]=Nc1ccccc1C[C@]1(C(=O)NCCN2CCOCC2)N=C(c2ccc(OCCCO)cc2)O[C@H]1c1ccccc1	0.619 (inactive)

SMILES	composite Z-score
CC(C)N1C(=O)C[C@@](C(=O)NCc2ccccc2)(c2ccc([N+](=O)[O-])cc2)[C@H]1c1ccc(CO)cc1	0.0119 (inactive)
O=C1OCCC/C=C\[C@H]2OC34C=CCN(Cn5nnc6ccccc65)C(=O)[C@H]3N(CCCCCO)C(=O)[C@@H]4C12 (stereo partly specified)	-0.263 (inactive)
NCCCCCNC(=O)[C@H]1C[C@H]2C(=O)NCC(=O)N2[C@H]1c1cccc(OCCO)c1	0.131 (inactive)
CN1C=C(C(=O)OCCS(C)(=O)=O)C(C(=O)OCCS(C)(=O)=O)=CC(CCCO)=CC1C1CC1 (stereo unspecified)	-0.561 (inactive)
COCCOC(=O)N1C(=O)[C@@]2(c3cc(C#CC4=CCCCC4)ccc31)[C@H](C(=O)NC[C@H](O)c1ccccc1)[C@H]1C(=O)O[C@H](c3ccccc3)[C@H](c3ccccc3)N1[C@@H]2c1ccc(O)cc1	0.0886 (inactive)
CCCCCCCCCCC(O)C1C=CC2C(=O)N(Cc3ccccc3)C(=O)C2N1n1cnnc1 (stereo unspecified)	0.797 (inactive)
Cc1ccccc1C(O)C1C=CC2C(=O)N(C)C(=O)C2N1N1CCCCC1 (stereo unspecified)	-0.118 (inactive)
CC(=O)NCCCC[C@@H]1NC(=O)[C@@H]2C[C@H](C(=O)NCCCCCCNC(=O)CS)[C@H](c3ccc(O)cc3)N2C1=O	-0.202 (inactive)
C=CCOC(=O)[C@H]1[C@@H]2C(=O)O[C@@H](c3ccccc3)[C@@H](c3ccccc3)N2[C@@H](c2ccc(OCCOC(=O)[C@@H]3C[C@@H]4C(=O)N5CCC[C@H]5C(=O)N4[C@@H]3c3ccc(O)cc3)cc2)[C@]12C(=O)Nc1ccccc12	0.0088 (inactive)
C=CCC(OC(C)=O)[C@@H]1[C@@H](N(Cc2ccc(-c3ccccc3)cc2)C(=O)Cc2ccc(OC)cc2)c2cc(OCCCO)ccc2N1C(=O)c1ccc2ccccc2n1 (stereo partly specified)	0.245 (inactive)
COC(=O)C(CC#Cc1ccc2c(c1)[C@]1(C(=O)N2)[C@H](C(=O)NC[C@H](O)c2ccccc2)[C@H]2C(=O)O[C@H](c3ccccc3)[C@H](c3ccccc3)N2[C@@H]1c1ccc(OCCO)cc1)C(=O)OC	2.12 (inactive)
COc1ccc(C(O)C2C=CC3C(=O)N(c4ccccc4)C(=O)C3N2Nc2ccc([N+](=O)[O-])cc2)cc1OCc1ccccc1 (stereo unspecified)	-0.114 (inactive)
CC(=O)NCCCC[C@@H]1NC(=O)[C@@H]2C[C@H](C(=O)NCCCCN(C)C)[C@H](c3ccc(O)cc3)N2C1=O	0.48 (inactive)
CC(C)C(=C=CC[C@H](O)c1cccc(OCCO)c1)C[C@H](O)COCc1ccccc1	1.64 (inactive)
CC(C)C(=C=CC[C@@H](O)c1ccccc1OCCO)C[C@@H](O)c1ccccn1	-0.776 (inactive)
O=C1O[C@@H](c2ccccc2)[C@@H](c2ccccc2)N2[C@@H](c3ccccc3OCCO)[C@]3(C(=O)Nc4ccc(C#CC5(O)CCCCCC5)cc43)[C@@H](C(=O)Nc3nc4ccccc4s3)[C@H]12	-0.0544 (inactive)
C=CCN1C(=O)[C@]2(O[C@H](CCO)[C@@H]([Si](C)(C)c3ccc(OC)cc3)[C@@H]2C)c2cc(NC(=O)[C@H](C)O)ccc21	1.31 (inactive)

Reference: PubChem BioAssay
